In article PMC7862700, “An all-to-all approach to the identification of sequence-specific readers for epigenetic DNA modifications on cytosine” one finds binding signal data, which are given here for two sequences.

What all share (assay): DAPPL (digital affinity profiling via proximity ligation, sequencing); 10 mM Tris-HCl pH 7.5, 50 mM NaCl, 1 mM DTT, 4% glycerol, room temperature, 30 min; GST-TFs on glutathione beads, 16-mer random dsDNA library, 0.1% formaldehyde crosslink after washing; high values mean tight binding
Holding throughout (details): protein: recombinant; tags: N-terminal GST; dsDNA, one strand shown

One experiment deals with ELF1 (Homo sapiens, UniProt P32519 1-619). Summed up: (§1)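 A tag-only sample was pooled with DNA-barcoded human transcription factors that had been expressed in yeast as GST fusions and captured on glutathione beads. The pools were incubated for 30 min at room temperature with 200 nmole of a random double-stranded 16-mer DNA library in Tris/NaCl/DTT/glycerol buffer, then washed, crosslinked with 0.1% formaldehyde, proximity-ligated (BsaI/T4 ligase, 1 h, 37 °C), PCR-amplified and sequenced on an Illumina NextSeq500. Binding signal is each hexamer's read frequency for a factor divided by its frequency for the tag-only sample.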

The target of a further experiment is T1, EHF (Homo sapiens, UniProt Q9NZC4 1-300).
T1 sequence: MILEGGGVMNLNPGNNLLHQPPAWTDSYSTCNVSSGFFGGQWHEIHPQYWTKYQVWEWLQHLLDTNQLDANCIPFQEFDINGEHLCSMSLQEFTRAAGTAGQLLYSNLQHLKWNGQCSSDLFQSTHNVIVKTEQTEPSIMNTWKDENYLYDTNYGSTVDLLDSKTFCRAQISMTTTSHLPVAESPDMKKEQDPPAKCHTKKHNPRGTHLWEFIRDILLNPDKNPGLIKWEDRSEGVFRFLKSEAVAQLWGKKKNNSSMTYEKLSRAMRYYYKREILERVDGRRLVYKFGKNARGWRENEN
A digest of the protocol:
as §1

For the next experiment, the target named is T2, ELK3 (Homo sapiens, UniProt P41970 1-407).
T2 sequence: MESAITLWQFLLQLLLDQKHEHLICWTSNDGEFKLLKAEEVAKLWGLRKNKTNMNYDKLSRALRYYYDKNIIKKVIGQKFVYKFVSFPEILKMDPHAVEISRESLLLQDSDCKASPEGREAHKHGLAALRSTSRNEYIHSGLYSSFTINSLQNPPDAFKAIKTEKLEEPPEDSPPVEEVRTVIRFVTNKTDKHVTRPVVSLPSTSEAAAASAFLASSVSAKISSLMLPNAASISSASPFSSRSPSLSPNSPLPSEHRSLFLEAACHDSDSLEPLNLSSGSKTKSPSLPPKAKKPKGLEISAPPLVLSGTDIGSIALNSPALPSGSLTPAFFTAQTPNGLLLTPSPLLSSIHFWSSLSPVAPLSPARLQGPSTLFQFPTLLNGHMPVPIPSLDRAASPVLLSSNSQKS
A digest of the protocol: as §1

For a further experiment, the target named is T3, SPIC (Homo sapiens, UniProt Q8N5J4 1-248).
T3 sequence: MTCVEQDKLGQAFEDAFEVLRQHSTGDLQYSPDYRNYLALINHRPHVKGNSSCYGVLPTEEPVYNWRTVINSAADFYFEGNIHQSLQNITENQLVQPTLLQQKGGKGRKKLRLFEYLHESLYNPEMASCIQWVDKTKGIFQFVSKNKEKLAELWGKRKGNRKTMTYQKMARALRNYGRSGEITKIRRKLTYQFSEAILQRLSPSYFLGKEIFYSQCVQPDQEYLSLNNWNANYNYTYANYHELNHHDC
A digest of the protocol:
as §1

In the next experiment the target is ELF4 (Homo sapiens, UniProt Q99607 1-663). A digest of the protocol: as §1
The next experiment addresses T4, ELK4 (Homo sapiens, UniProt P28324-2 1-405).
T4 sequence: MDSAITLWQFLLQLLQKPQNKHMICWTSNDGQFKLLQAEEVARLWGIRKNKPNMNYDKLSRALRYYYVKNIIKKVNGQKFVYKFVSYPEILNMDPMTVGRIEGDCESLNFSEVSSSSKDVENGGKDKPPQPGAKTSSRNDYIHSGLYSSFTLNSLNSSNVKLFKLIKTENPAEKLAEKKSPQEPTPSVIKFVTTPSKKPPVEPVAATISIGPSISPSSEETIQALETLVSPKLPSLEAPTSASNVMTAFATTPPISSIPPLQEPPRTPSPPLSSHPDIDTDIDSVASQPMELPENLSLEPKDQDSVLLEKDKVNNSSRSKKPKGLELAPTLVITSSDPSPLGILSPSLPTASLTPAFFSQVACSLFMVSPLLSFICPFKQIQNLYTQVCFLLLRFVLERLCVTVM
Summed up: as §1

For another experiment, the target named is T5, ELF3 (Homo sapiens, UniProt P78545 1-371).
T5 sequence: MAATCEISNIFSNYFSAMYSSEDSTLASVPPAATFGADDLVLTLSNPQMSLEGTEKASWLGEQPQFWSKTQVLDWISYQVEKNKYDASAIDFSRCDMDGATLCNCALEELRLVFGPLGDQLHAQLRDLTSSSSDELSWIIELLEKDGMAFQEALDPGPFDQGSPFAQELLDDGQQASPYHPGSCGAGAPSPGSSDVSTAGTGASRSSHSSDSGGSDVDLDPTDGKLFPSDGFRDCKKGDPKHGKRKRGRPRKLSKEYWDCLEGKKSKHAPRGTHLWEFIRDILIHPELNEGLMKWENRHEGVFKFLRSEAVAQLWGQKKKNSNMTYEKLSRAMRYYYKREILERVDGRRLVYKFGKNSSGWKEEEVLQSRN
Summed up: as §1

The target in the next experiment is ETV1 (Homo sapiens, UniProt P50549 1-477). A digest of the protocol: as §1
For a further experiment, the target named is T6, ERF (Homo sapiens, UniProt P50548 1-548).
T6 sequence: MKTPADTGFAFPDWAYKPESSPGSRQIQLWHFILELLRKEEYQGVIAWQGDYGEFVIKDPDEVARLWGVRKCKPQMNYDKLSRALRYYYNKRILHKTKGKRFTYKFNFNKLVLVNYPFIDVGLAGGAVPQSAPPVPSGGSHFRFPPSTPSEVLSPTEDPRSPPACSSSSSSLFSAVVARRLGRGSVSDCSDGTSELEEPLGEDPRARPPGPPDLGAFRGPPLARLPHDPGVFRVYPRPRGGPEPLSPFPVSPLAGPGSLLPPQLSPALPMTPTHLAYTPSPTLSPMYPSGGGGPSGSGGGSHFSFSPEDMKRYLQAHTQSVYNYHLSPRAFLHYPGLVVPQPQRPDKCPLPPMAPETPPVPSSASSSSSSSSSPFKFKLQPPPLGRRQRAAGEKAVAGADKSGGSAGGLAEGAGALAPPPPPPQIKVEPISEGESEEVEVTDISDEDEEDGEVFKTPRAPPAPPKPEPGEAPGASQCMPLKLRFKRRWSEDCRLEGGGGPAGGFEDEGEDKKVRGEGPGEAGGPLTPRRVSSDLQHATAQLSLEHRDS
A digest of the protocol: as §1

The target of a further experiment is T7, ETV3L (Homo sapiens, UniProt Q6ZN32 1-361).
T7 sequence: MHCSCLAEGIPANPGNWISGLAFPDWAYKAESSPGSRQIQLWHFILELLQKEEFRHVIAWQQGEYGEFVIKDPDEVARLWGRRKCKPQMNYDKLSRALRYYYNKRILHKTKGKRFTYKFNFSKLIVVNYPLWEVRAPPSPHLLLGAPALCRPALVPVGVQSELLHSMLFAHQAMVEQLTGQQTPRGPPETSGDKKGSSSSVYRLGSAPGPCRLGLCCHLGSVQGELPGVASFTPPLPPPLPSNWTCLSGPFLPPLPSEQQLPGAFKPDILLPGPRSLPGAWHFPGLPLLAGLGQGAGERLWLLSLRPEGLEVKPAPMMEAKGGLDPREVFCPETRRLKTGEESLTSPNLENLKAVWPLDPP
Summed up: as §1

Another experiment addresses T8, ETS2 (Homo sapiens, UniProt P15036 1-469).
T8 sequence: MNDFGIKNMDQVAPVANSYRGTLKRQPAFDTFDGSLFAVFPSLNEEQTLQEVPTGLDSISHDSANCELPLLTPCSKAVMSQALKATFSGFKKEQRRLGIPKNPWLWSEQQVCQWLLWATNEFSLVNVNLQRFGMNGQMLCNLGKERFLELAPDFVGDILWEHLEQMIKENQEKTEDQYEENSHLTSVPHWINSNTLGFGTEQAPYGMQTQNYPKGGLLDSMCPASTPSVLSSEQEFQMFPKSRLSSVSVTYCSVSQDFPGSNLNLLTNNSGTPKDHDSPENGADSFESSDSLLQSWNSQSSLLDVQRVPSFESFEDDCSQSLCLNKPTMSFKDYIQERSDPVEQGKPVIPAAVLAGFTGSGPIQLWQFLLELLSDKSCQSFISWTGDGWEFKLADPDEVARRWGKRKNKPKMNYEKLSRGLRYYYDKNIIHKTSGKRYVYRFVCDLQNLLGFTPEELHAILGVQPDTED
A digest of the protocol:
as §1

The next experiment addresses T9, ETV7 (Homo sapiens, UniProt Q9Y603 1-341).
T9 sequence: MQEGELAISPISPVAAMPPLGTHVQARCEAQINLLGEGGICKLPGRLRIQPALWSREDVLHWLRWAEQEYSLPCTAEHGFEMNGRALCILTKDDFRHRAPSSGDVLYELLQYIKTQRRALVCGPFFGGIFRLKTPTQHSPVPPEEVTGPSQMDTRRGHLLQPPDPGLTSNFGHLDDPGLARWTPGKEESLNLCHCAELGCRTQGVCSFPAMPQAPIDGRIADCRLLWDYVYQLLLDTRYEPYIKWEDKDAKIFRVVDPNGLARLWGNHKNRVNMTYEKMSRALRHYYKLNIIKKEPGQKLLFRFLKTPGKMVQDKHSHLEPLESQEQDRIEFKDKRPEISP
A digest of the protocol: as §1

The target in a further experiment is T10, ETV3 (Homo sapiens, UniProt P41162-2 1-143).
T10 sequence: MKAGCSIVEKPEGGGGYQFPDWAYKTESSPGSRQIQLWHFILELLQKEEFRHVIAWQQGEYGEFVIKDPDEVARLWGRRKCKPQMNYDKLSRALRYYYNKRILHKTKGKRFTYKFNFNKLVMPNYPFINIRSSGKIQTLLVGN
A digest of the protocol:
as §1

For the next experiment, the target named is ETV6 (Homo sapiens, UniProt P41212 1-452). Summed up: as §1
For another experiment, the target named is T11, ELK1 (Homo sapiens, UniProt P19419 1-428).
T11 sequence: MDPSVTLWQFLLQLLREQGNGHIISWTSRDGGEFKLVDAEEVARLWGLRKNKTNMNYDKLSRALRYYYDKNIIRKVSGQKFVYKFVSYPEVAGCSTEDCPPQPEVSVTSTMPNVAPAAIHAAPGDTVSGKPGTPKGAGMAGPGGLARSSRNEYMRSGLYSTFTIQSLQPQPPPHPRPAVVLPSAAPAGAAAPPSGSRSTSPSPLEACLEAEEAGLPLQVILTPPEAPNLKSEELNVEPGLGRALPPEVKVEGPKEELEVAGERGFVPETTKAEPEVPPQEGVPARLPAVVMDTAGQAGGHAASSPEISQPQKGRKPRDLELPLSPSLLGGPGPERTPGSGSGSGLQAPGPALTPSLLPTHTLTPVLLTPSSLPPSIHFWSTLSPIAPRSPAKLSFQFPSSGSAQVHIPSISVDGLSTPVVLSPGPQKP
Summed up: as §1

The next experiment has as its target T12, ERG (Homo sapiens, UniProt P11308 1-479).
T12 sequence: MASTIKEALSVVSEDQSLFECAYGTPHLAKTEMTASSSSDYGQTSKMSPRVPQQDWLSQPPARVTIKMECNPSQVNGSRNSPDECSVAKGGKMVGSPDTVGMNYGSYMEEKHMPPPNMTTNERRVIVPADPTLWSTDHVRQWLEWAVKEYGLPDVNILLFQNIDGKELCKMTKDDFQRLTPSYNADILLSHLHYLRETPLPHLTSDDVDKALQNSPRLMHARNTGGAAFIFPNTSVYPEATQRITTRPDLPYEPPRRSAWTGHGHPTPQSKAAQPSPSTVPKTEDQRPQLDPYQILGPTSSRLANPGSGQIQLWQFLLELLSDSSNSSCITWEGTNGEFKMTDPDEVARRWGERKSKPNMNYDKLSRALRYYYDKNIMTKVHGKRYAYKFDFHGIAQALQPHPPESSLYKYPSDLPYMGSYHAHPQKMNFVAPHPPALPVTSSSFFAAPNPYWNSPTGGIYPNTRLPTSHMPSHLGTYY
A digest of the protocol: as §1

Chain of ETV6 (P41212 whole entry): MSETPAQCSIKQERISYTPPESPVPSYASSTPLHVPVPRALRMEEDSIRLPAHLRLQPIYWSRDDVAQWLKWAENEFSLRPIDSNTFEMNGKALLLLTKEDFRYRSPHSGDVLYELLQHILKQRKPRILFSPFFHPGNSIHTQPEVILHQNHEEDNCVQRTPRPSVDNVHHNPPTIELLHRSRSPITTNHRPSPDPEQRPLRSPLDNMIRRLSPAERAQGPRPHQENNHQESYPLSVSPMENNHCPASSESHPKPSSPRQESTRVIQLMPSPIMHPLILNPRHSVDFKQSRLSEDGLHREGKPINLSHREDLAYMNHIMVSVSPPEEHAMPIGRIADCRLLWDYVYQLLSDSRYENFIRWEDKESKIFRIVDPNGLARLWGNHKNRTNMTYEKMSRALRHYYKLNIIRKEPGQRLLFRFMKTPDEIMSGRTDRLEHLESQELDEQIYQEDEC
Chain of ELF1 (P32519 whole entry, the tested form may be a part): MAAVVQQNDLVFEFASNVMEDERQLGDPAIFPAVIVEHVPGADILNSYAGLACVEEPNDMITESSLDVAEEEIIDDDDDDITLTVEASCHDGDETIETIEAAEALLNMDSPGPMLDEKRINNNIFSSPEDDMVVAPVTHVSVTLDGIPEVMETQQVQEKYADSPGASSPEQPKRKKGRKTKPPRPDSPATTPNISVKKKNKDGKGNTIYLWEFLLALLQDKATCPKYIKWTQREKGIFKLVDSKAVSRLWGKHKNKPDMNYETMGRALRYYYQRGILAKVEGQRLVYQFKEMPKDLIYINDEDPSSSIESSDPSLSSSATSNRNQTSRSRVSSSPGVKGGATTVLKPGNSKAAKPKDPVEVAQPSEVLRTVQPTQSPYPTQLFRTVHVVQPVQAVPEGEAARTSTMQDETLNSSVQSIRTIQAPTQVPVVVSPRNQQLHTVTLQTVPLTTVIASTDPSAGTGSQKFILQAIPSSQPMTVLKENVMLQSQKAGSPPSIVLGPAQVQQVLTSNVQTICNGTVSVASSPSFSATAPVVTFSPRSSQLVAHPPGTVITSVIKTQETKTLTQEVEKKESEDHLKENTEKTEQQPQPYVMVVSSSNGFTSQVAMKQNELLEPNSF
Chain of ETV1 (P50549 whole entry): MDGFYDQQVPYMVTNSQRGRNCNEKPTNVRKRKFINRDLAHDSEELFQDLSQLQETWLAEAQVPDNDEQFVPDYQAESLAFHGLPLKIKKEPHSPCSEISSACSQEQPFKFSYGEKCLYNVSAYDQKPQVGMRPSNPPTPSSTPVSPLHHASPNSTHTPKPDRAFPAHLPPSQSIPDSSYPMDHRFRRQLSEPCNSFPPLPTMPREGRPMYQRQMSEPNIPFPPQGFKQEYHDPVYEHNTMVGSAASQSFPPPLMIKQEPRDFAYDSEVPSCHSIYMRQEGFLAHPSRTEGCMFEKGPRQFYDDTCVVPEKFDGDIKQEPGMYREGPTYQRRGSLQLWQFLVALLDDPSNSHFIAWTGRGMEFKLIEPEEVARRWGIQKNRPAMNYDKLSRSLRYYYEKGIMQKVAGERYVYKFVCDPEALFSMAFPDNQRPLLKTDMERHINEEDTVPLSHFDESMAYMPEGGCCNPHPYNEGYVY
Chain of ELF4 (Q99607 whole entry): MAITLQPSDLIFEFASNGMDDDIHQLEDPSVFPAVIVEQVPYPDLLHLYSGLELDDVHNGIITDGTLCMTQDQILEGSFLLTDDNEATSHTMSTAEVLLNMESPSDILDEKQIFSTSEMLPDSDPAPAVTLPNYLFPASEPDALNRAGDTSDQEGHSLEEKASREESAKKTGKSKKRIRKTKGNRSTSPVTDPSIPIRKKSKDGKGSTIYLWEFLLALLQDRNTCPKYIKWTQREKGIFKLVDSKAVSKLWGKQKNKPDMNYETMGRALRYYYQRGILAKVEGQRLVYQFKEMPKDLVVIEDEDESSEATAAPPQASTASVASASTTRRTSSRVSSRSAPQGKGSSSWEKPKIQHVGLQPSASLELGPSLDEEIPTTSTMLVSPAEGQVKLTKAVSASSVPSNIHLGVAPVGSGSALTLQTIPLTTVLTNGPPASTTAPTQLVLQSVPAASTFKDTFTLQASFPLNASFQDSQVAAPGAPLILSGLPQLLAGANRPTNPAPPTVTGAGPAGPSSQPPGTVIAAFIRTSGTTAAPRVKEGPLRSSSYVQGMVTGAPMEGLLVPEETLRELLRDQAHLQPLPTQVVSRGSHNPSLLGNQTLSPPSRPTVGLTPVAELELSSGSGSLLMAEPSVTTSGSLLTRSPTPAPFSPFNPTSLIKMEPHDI

For AGCTAG, the binding signal with ELF1 is 1.06 fold enrichment (6-mer frequency, TF over GST control); in the experiment with EHF, 1.02 fold enrichment (6-mer frequency, TF over GST control); with ELK3, 1 fold enrichment (6-mer frequency, TF over GST control); in the experiment with SPIC, 1.08 fold enrichment (6-mer frequency, TF over GST control); with ELF4, 1.05 fold enrichment (6-mer frequency, TF over GST control); with ELK4, 1.01 fold enrichment (6-mer frequency, TF over GST control). The binding signal was 1.1 fold enrichment (6-mer frequency, TF over GST control) with ELF3; 1.05 fold enrichment (6-mer frequency, TF over GST control) with ETV1; 1.08 fold enrichment (6-mer frequency, TF over GST control) with ERF; 1.11 fold enrichment (6-mer frequency, TF over GST control) in the experiment with ETV3L; 1.07 fold enrichment (6-mer frequency, TF over GST control) with ETS2; 1.17 fold enrichment (6-mer frequency, TF over GST control) in the experiment with ETV7. For the same sequence, the binding signal with ETV3 was 1.01 fold enrichment (6-mer frequency, TF over GST control); in the experiment with ETV6, 1.03 fold enrichment (6-mer frequency, TF over GST control).
In the case of CCCCAG, the binding signal with ELK1 was 1 fold enrichment (6-mer frequency, TF over GST control); with ERG, 1.05 fold enrichment (6-mer frequency, TF over GST control); with ELF1 it was 1.04 fold enrichment (6-mer frequency, TF over GST control); in the experiment with EHF it was 1 fold enrichment (6-mer frequency, TF over GST control); in the experiment with SPIC, 1.14 fold enrichment (6-mer frequency, TF over GST control); with ELF4 it was 1.04 fold enrichment (6-mer frequency, TF over GST control). Further, the binding signal with ELK4 is 1.24 fold enrichment (6-mer frequency, TF over GST control); with ELF3, 1.16 fold enrichment (6-mer frequency, TF over GST control); with ETV1 it was 1.11 fold enrichment (6-mer frequency, TF over GST control); with ETV3L, 1.11 fold enrichment (6-mer frequency, TF over GST control); with ETS2 it was 1.04 fold enrichment (6-mer frequency, TF over GST control); with ETV3, 1.07 fold enrichment (6-mer frequency, TF over GST control). For the same sequence, the binding signal with ETV6 is 1.03 fold enrichment (6-mer frequency, TF over GST control).
